# D1 PAM: human D1 dopamine receptor positive modulation; P21728; 360,000 compounds, 0.036% hits; potentiation, % at 10 µM; AID 504651; HEK293 TREx D1 cells, calcium flux, dopamine EC20 potentiation; in the data active means potentiation above about 30%; further: 0% is about no effect
# D1 antag: antagonists of human D1 dopamine receptor. P21728. HEK293 TREx D1 cells, calcium flux, dopamine EC80; hits give low values. activity change, negative = inhibition, % at 10 µM. 360,000 compounds, 3.2% hits; in the data active means activity change below about -30%; further: on the % scale 0 is the no-effect control and ±100 the full control effect
#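 After overnight tetracycline induction at 30 C, force-coupled D1 HEK293 cells took up a no-wash calcium dye at room temperature. Compounds were added and monitored 180 s, and the response to EC80 dopamine was then recorded.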
# GRP78 ERSR act: inducers of ER stress response in human glioma cells; U87-MG GRP78 promoter luciferase reporter, 16 h; Potency, µM, for the others: at the top dose activation, usual class: activators; 420,000 compounds, 0.02% hits; AID 602332; active means well fitted activation curve with a large enough effect; further: potency means the concentration at half of the fitted maximal effect; series mostly up to about 76 µM; % of control where 0% means no effect; nearly all actives have a fitted effect of over 35% in size
#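 Stably transfected U87-MG glioma cells carrying a GRP78-based luciferase sensor; 16 h compound incubation. Luminescence end-point read 10 min after Bright-Glo addition at room temperature.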
# D1 agonist: human D1 receptor agonism; P21728; HEK293 T-REx D1 cells, calcium flux, agonist mode; activation, % at 2 µM; 360,000 compounds, 1% hits; further: 0% is about no effect
#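 Agonism was scored from calcium flux recorded over 180 s (1 read/s) after pintool compound addition, following a 10-cycle baseline. Cells were inducible force-coupled HEK293 TREx D1, plated overnight at 30 C and loaded with no-wash calcium dye.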
# TRHR ag: TRH receptor (human) agonism. 360,000 compounds, 0.18% hits. P34981. TRHR cells, calcium flux fluo-8, FDSS agonist mode. activation, % at 2 µM. AID 493084; further: 0% is about no effect
# Target sequence (P34981 whole entry, looked up): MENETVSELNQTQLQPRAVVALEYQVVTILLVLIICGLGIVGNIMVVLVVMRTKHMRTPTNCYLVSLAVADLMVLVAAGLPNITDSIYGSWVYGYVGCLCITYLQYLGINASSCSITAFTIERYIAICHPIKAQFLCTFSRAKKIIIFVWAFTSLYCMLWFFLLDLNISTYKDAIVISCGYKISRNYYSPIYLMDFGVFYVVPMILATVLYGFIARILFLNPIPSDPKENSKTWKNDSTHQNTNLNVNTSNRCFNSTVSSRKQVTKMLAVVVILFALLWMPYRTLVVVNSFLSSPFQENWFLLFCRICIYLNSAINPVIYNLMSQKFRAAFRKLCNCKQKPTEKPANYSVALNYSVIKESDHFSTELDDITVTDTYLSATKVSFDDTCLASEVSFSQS
#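 Fluo-8-loaded TRHR cells; 10 s baseline, compound added, kinetic Ca2+ fluorescence read 1/s, agonist mode.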
# TRHR enhancer: allosteric enhancers of human TRH receptor; P34981; TRHR cells, fluo-8 calcium fluorescence, EC20 TRH enhancement; enhancement, % at 2 µM; 360,000 compounds, 0.66% hits; in the data active means enhancement above about 30%; further: 0% is about no effect
#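 Enhancer read-out: after compound pinning and an initial kinetic agonist-mode read, an EC20 of TRH (10 nM final) was injected and fluo-8 calcium signal (Ex 480/Em 530) followed at 1 s/cycle for 100 cycles in TRHR-expressing cells.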
# Active calls of the source: *; · = not tested or not shown; ! = a repeat was not active. A selection: hits, their analogues and other compounds. The true share with any hit is near 4%. Unless noted, no stated cut-off is given here; in the data, active means activation above about 30%; inactive means the rest.
SMILES,D1 PAM,D1 antag,GRP78 ERSR act,D1 agonist,TRHR ag,TRHR enhancer
CCC1SC(CC)C(=O)N(CC(=O)NCc2ccc(F)cc2)C1=O (configuration not stated),2,0,-4%,6,0,-2
Cc1ccc(NC(=O)Cn2cnc3cc([N+](=O)[O-])ccc3c2=O)cc1,4,-13,-6%,1,-1,-3
CC(=O)OCC1OC(C#Cc2ccccc2)C=CC1O (configuration not stated),·,·,-5%,·,·,·
O=C(Cn1c(=O)n(-c2ccc(F)cc2)c(=O)c2sccc21)NC1CCCCC1,-3,-61*,-3%,1,0,-1
Cc1cc2ccccc2c[n+]1C,·,·,-2%,·,·,·
COc1ccc(-c2cc(C(=O)N3CC4(C)CC3CC(C)(C)C4)no2)cc1 (configuration not stated),-7,-33*,2%,1,1,2
CC(Sc1nc(=O)cc(N)n1CCc1ccccc1)C(=O)Nc1cccc(Cl)c1 (configuration not stated),-5,6,·,2,0,-1
COc1cccc(S(=O)(=O)N2CCN(S(=O)(=O)c3ccc4c(c3)OCCO4)CC2)c1,-3,15,·,2,-2,-4
Brc1ccc(CN2C3=NCCCN3c3ccccc32)cc1,-10,-11,-6%,30*,-1,-3
CCNC(=O)C1CCCN(c2nnc(C)c3c(C)n(-c4ccc(C)cc4)nc23)C1 (configuration not stated),-1,2,-1%,4,-1,2
C=C1CCC[C@]2(C)C[C@H]3OC(=O)C(CN[C@@H](C)c4ccccc4)[C@H]3CC12 (some centres not stated),-2,29,-9%,36*,2,0
CCOc1ccc(NCc2cccn2-c2nnc(N3CCC(C(=O)NCCc4ccc(OC)c(OC)c4)CC3)s2)cc1,-3,-31*,·,7,1,-2
CN1CCN(c2ccc(NC(=O)COc3ccccc3[N+](=O)[O-])cc2)CC1,-9,·,-2%,0,1,-1
C=C(C)C(=O)Nc1ccc2c(c1)OCCOCCOCCO2,0,8,0%,0,0,13
O=C1c2cccc3c([N+](=O)[O-])ccc(c23)C(=O)N1Cc1cccnc1,2,-40*,-15%,13,9,-9
CN(C)C(=N)c1n[nH]nc1SCc1ccc(Cl)c(Cl)c1,-3,-36*,-3%,0,1,-7
CN1CCC(=C2c3ccccc3C(O)c3ccccc32)CC1 (configuration not stated),-8,-79*,1%,19,-1,18
N#CC1=C2SCC(O)(c3ccccc3)N2C(=O)CC1c1cccs1 (configuration not stated),-9,-28,0%,63*,3,3
COc1cc([N+](=O)[O-])ccc1NC(=O)NNC(=O)c1sccc1C,-2,10,4%,6,0,-3
Cc1cc2c(s1)c1cnn(Cc3cc(C(F)(F)F)ccc3F)c(=O)c1n2C,-4,21,·,5,0,0
Cc1ccc(Cl)cc1N1CCN(C(=O)c2cc(S(=O)(=O)N3CCCCCC3)cn2C)CC1,0,12,0%,2,0,-7
CC(=O)c1c(C)[nH]c(C(=O)Nc2cc(S(=O)(=O)N3CCCCC3)ccc2C)c1C,-10,-31*,1%,4,0,-9
Cn1nc(C(=O)NCc2ccccc2Cl)c2c1-c1ccccc1S(=O)(=O)C2,1,-31*!,-5%,3,-1,-2
Cn1c2ccccc2c(=O)c2c(=O)n(C3CCCCC3)c(-c3cccs3)nc21,-4,-32*,-4%,116*,23,-13
CCCCC(CC)C(=O)Nc1cc(C(=O)NCCC)ccc1N1CCC2(CC1)CC(c1ccccc1)=NO2 (configuration not stated),4,-16,-3%,3,0,38*
SMILES,D1 PAM,D1 antag,GRP78 ERSR act,D1 agonist,TRHR ag,TRHR enhancer
COc1cccc(NC(=O)Nc2cccc(C)n2)c1,2,3,2%,2,-2,-5
CC(C)(C)CN1C(N)=NC[C@H]1Cc1ccc(O)cc1,2,-16,0%,3,0,1
CNC(=O)[C@@H]1C[C@@H](NCc2cccc(Oc3ccccc3)c2)CN1C(C)C,·,·,-2%,·,·,·
CCCSc1oc(-c2ccco2)nc1S(=O)(=O)c1ccc(Br)cc1,2,-36*,-3%,17,0,9
CCOCCCNC(=O)c1ccc2c(=O)n(CCc3ccccc3)c(=O)[nH]c2c1,-1,-39*,1%,0,0,-1
CC1CN(C2CCN(C(=O)c3ccccc3)CC2)CC(C)O1 (configuration not stated),-1,-31*,1%,1,0,17
CCc1ccccc1NC(=O)Cn1c(=O)n(Cc2ccc(OC)cc2)c(=O)c2oc3ccccc3c21,-2,3,-5%,-1,-1,35*
O=C(Nc1nc2ccccc2s1)c1cccc(S(=O)(=O)N2CCc3ccccc32)c1,-2,-25,1%,4,0,11
COc1cc(O)c(C(CCN2CCN(c3ccccc3)CC2)c2ccc(N(C)C)cc2)c(OC)c1 (configuration not stated),-9,-80*,-3%,1,0,-1
C=CCOc1ccccc1CN1CCC(Oc2cc(C(=O)NC3CC3)ccc2OC)CC1,-9,-74*,-2%,1,0,-4
COc1ccc(CNC(=O)c2cc3c(=O)n(Cc4cccnc4)ccc3nc2C)cc1,-4,8,-4%,0,0,8
COc1ccc(C2=NN(C(N)=S)C(c3ccccc3)C2)cc1 (configuration not stated),1,-30*,7%,5,-1,0
CCn1ncc(/C=N/NC(=O)c2ccc3c(c2)OCO3)c1C,-4,-74*,1%,1,1,3
O=C(NC1CC1)[C@@H]1C[C@H](Sc2nc3ccccc3[nH]2)CN1CC1CCCCC1,·,·,-4%,·,·,·
COc1ccccc1NC(=O)N(C)C[C@H]1Oc2ncc(Br)cc2C(=O)N([C@H](C)CO)C[C@H]1C,·,·,-2%,·,·,·
O=C(N/N=C/c1ccc(-c2ccc([N+](=O)[O-])cc2)o1)c1cccnc1,-4,-42*,0%,4,1,4
Cc1ccc(OCCSc2nc3ccccc3n2CCC(=O)O)c(C(C)C)c1,·,·,-4%,·,·,·
O=C(Cn1ncc(Cl)c(Cl)c1=O)c1ccc(Cl)cc1,-7,-25,-15%,1,0,-7
O=C(Nc1c2c(nc3ccccc13)CCCC2)c1ccccc1F,-4,-37*,-3%,1,0,4
N#C/C(=C(/O)c1ccco1)c1nc2ccccc2s1,-4,2,5%,10,0,0
COc1ccc(NC2=C(Cl)C(=O)N(CCc3ccccc3)C2=O)cc1,-3,-14,5%,1,-1,2

# Screening results as filed in PubChem.
